According to PubChem BioAssay AID1845226 (National Center for Advancing Translational Sciences (NCATS), 2023):
Results filed as inconclusive are left out. Entries that show only a call come without a potency. The source made the active and inactive calls. The call rests on the fitted dose curve; in most records, active means well fitted inhibition curve with a large enough effect; inconclusive means small, poorly fitted or top-dose-only effect; inactive means no such curve, though single readings can be large or run the other way.

Test: Confirmatory fluorescence-based thiol-reactive (MSTI) qHTS assay for identification of artifact compounds
Procedure, shortened: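 Thiol reactivity read as MSTI fluorescence (Ex/Em 525/598 nm) after 1 h at room temperature in PBS pH 7.4 with 2% DMSO, MSTI 4 uM. Data normalised to Acetyl-MSTI and MSTI control wells, 4-parameter Hill fit.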
Potency means the concentration at half of the fitted maximal effect.

Row | SMILES | Potency
1 | Oc1c(C(c2ccccc2F)N2CCN(Cc3ccccc3)CC2)sc2nc(-c3ccco3)nn12 (stereo not drawn) | inactive
2 | CC(C)c1nn2c(=O)cc(COC(=O)c3cccc(NC(=O)COc4ccc(F)cc4)c3)nc2s1 | inactive
3 | Fc1ccc2c(c1)-c1nc(-c3ccccc3)cc(-c3ccccc3)c1CO2 | inactive
4 | Cc1c(C(=O)OCCOc2ccccc2)[nH]c2c1C(=O)CC(c1ccccc1)C2 (stereo not drawn) | inactive
5 | Cc1ccc(S(=O)(=O)Nc2ccc(F)cc2C(=O)Nc2nc(-c3ccccc3)cs2)cc1 | inactive
6 | Cc1ccc(CN(Cc2ccco2)C(=O)COc2ccc(Cl)cc2Cl)cc1 | inactive
7 | COc1ccc(CNC(=O)c2cc3sccc3n2Cc2ccc(C)cc2)cc1 | inactive
8 | O=C(O)Cc1cc(I)c(Oc2cc(I)c(O)c(I)c2)c(I)c1 | inactive
9 | CC[C@H]1OC(=O)[C@H](C)[C@@H](O[C@H]2C[C@@](C)(OC)[C@@H](O)[C@H](C)O2)[C@H](C)[C@@H](O[C@@H]2O[C@H](C)C[C@H](N(C)C)[C@H]2O)[C@](C)(O)C[C@@H](C)C(=O)[C@H](C)[C@@H](O)[C@]1(C)O | inactive
10 | COc1ccc(C(=O)NCC(=O)OCC(=O)c2cccc3ccccc23)cc1 | inactive
11 | COCCn1c(=N)c(C(=O)NC2CCCC2)cc2c(=O)n3cc(C)ccc3nc21 | inactive
12 | O=S(=O)(O)c1ccc(N=Nc2cc(S(=O)(=O)O)c3ccccc3c2O)c2ccccc12 | 194 nM (active)
13 | Cc1ccccc1C(=O)N1CCc2cc(-c3nc(NC(=O)Cc4ccccc4)sc3C)ccc21 | inactive
14 | O=C(NCCSc1c(-c2ccc(Br)cc2)[nH]c2ccccc12)c1ccc(S(=O)(=O)N2CCOCC2)cc1 | inactive
15 | OCC1=C[C@@H](O)[C@@H]2C=CO[C@@H](OC3O[C@H](CO)[C@@H](O)[C@H](O)[C@H]3O)[C@H]12 (stereo partly drawn) | inactive
16 | CCc1cccc(NC(=O)CN2CCCN(Cc3cccc(C)c3)S2(=O)=O)c1 | inactive
17 | O=C(Nc1cccc(Cc2ccccc2)c1)c1ccc(-c2cccc([N+](=O)[O-])c2)o1 | inactive

Row | SMILES | Potency
18 | Cc1ccc(OCc2nc3ccccc3n2Cc2ccccc2Cl)cc1 | inactive
19 | O=C1CCCc2[nH]c(=O)c(-c3nc(-c4cccc([N+](=O)[O-])c4)cs3)cc21 | 3860 nM (active)
20 | COc1ccc2oc(=O)cc(CN3CCN(C(=O)c4ccccc4F)CC3)c2c1 | inactive
21 | Cc1ccc(NS(=O)(=O)c2cc3c(cc2N2CCC2)NC(=O)CC3)cc1C | inactive
22 | CC(C)C(=O)SCCCCCCC(=O)Nc1nc(-c2ccccc2)cs1 | inactive
23 | CCOC(=O)C(C)Sc1ccc2nnc(-c3ccc(F)cc3)n2n1 (stereo not drawn) | inactive
24 | Cc1ccc(OCCn2c(CCNC(=O)c3c(F)cccc3F)nc3ccccc32)cc1 | inactive
25 | O=C(O)c1ccc(-n2c(/C=C\c3ccc(O)cc3)nc3ccccc3c2=O)cc1 | inactive
26 | COc1ccc(N2C(=O)CSC23C(=O)N(CC(N)=O)c2ccccc23)cc1 (stereo not drawn) | inactive
27 | COc1ccccc1N1CCN(S(=O)(=O)c2c(C)nc3sc(C)c(C)n3c2=O)CC1 | inactive
28 | COc1ccc(NC(=O)C(=O)Nc2ccc3nc4n(c(=O)c3c2)CCCCC4)c(OC)c1 | inactive
29 | COc1cc(NC(=O)c2ccc(C)cc2)ccc1NC(=O)c1cc2ccccc2o1 | inactive
30 | O=C(Nc1nc(-c2ccccc2)cs1)c1ccccc1[N+](=O)[O-] | 2440 nM (active)
31 | CCSc1ncc(Cl)c(C(=O)Nc2c(C(=O)Nc3cccc(C)c3)oc3ccccc23)n1 | inactive
32 | C/C(=C\c1ccc2c(c1)OCO2)C1Nc2cccc3cccc(c23)N1 | 3070 nM (active)
33 | Cc1c(C(=O)Nc2ccc(-n3c(C)nc4ccccc4c3=O)cc2)cccc1[N+](=O)[O-] | inactive
